The inhibition is how much of the control response was suppressed.

Active and inactive are the calls of the source. No rule for the calls is given here.

Chain of Pantothenate synthetase (Mycobacterium tuberculosis (strain ATCC 25618 / H37Rv)) (P9WIL5 whole entry, looked up): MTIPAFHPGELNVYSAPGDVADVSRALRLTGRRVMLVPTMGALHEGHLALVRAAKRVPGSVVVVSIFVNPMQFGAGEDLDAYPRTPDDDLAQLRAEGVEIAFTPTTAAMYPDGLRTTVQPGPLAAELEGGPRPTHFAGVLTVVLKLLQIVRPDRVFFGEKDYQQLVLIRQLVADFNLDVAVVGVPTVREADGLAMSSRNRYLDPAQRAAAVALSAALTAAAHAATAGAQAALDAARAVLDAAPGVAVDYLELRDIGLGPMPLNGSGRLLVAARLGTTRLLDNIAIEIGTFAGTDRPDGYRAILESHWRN

The test has as its target Pantothenate synthetase (Mycobacterium tuberculosis (strain ATCC 25618 / H37Rv)) (UniProt P9WIL5). Description: Coupled enzyme confirmation of inhibitors against recombinant Mtb PanC (AID 375).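 Also: 0% = full reaction with vehicle and 100% = no enzyme background.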 The note with it: coupled enzyme assay; at 10 µM, hits give high values.
Regarding `Cc1ccc(-c2noc(CCC(=O)NCCc3ccccc3Cl)n2)cc1`, the inhibition is 1% (inactive).
To `O=C(OC1CCc2ccccc2C1=O)c1ccccc1O` (centres undefined) belongs 0% (inactive); to `Cc1cc(NCCN2CCOCC2)n2nc(C)c(-c3ccccc3)c2n1`, 0% (inactive); to `COCc1nnc(NC(=O)c2ccc(S(=O)(=O)N(C)c3ccccc3)cc2)o1`, 0% (inactive).
Consider `COc1ccc(-c2oc3ncn(CCN4CCOCC4)c(=N)c3c2-c2ccc(OC)cc2)cc1`, for which the inhibition is 0% (inactive).
To `CC(=O)Nc1ccc(S(=O)(=O)n2cnc(C)c2)cc1` belongs 3% (inactive); to `CCc1nc(SCC(=O)Nc2nccs2)c2oc3ccccc3c2n1`, 0% (inactive).
Next, `COc1cc(/C=N/n2c(C)nnc2C)cc(OC)c1OC`: 4% (inactive).
To `Cc1nnc(NCCc2ccccc2)n(N)c1=O` belongs 5% (inactive); to `Cc1cc(C)n(-c2nc3c(c(=O)n(Cc4ccc(Cl)c(Cl)c4)c(=O)n3C)n2C)n1`, 1% (inactive); to `O=C(c1cnsn1)N1CCN(c2ccccn2)CC1`, 0% (inactive).
Regarding `COc1ccc(NC(=O)C(C)Oc2ccc(/C(C)=N\O)cc2)cc1` (centres undefined), the inhibition is 0% (inactive).
Regarding `Cc1nc(SC2C=CS(=O)(=O)C2)n[nH]1` (centres undefined), the inhibition was 5% (inactive).
Turning to `CC(=O)Nc1sc2c(c1C#N)CCCCC2`, the inhibition is 7% (inactive).
To `CCOC(=O)N1CCC(=C2c3ccc(Cl)cc3CCc3cccnc32)CC1` belongs 5% (inactive); to `CCn1cc(C(=O)NC2CCc3ccccc32)c(=O)c2ccc(C)nc21` (centres undefined), 0% (inactive).
Next, `OCCNC1=NCCN1`: 1% (inactive); `Cc1cc(NCC2CCCO2)n2c(nc3ccccc32)c1C#N` (centres undefined): 1% (inactive); `CCOc1ccc2c(c1)c1nnc(SCC(=O)N3CCC(C)CC3)nc1n2C`: 1% (inactive).
To `O=C1CC(N2CCC(C(=O)N3CCCCC3)CC2)C(=O)N1` (centres undefined) belongs 11% (inactive).
In the case of `CCOC(=O)c1cc2c(=O)n3cccc(C)c3nc2n(Cc2ccco2)c1=NC(=O)c1cccnc1`, the inhibition was 0% (inactive).
Next, `CCc1nnc(NC(=O)COC(=O)CN2C(=O)c3ccccc3C2=O)s1`: 0% (inactive); `Cc1nnc(SCC(=O)N2CCC(C(N)=O)CC2)s1`: 0% (inactive); `Nc1cc(C(=O)O)ccc1Nc1ccc(F)c(F)c1`: 5% (inactive).
As for `COc1ccccc1-c1cc(C(=O)NCCCn2ccnc2)no1`, the inhibition was 0% (inactive).
To `COc1cccc(NC(=O)CN2CCN(c3ccccc3F)CC2)c1` belongs 4% (inactive); to `O=C(COC(=O)c1cnccn1)Nc1ccc2c(c1)OCO2`, 7% (inactive).
To `CC1CCCCC1NC(=O)C1CCN(C(=O)NC2CCCCC2)CC1` (centres undefined) belongs 0% (inactive); to `CCc1nc2sc3c(c2c(=O)o1)CCCC3`, 0% (inactive).
Next, `O=C(NCC(c1cccnc1)N1CCOCC1)c1ccco1` (centres undefined): 2% (inactive).
`CCc1nnc(NC(=O)CSc2nnc3ncccn23)s1`: the inhibition was 11% (inactive).
As for `N#C[C@@H]1[C@@H]2C(=O)N(c3ccc4c(c3)OCCO4)C(=O)[C@@H]2C2c3ccccc3C=CN21` (some centres undefined), the inhibition is 2% (inactive).
Next, `COCCN(C(=O)CNC(=O)c1ccco1)C(C(=O)NC1CCCCC1)c1cccc(OC)c1` (centres undefined): 0% (inactive); `O=C(Nc1cccc(F)c1)N1CC=C(n2c(=O)[nH]c3ccccc32)CC1`: 5% (inactive); `COc1cccc(-n2nc(C(=O)Nc3ccc4c(c3)OCO4)c3ccccc3c2=O)c1`: 0% (inactive).
Next, `O=c1c2ccccc2nc(SCc2cccc(F)c2)n1Cc1ccco1`: 4% (inactive).
To `Cc1ccccc1NC(=O)CSc1nnc(Cc2cccn2C)n1-c1ccc(F)cc1` belongs 0% (inactive); to `Cc1ccccc1OCCN1C(=O)NC2(CCc3ccccc32)C1=O` (centres undefined), 8% (inactive); to `COc1ccc(CCNC(=O)COc2ccc(S(=O)(=O)N3CCOCC3)cc2)cc1`, 6% (inactive).

For the origin of these results see PubChem BioAssay.
